Screens (PubChem BioAssay)
Only some compounds are listed: those with a hit (about 3.9% of all), similar ones and a draw of the others.
SARS 3CLpro inh: SARS-CoV 3CLpro protease inhibitors, primary screen, biochemical, quenched FRET; inhibition, % at 6 µM; recombinant SARS-CoV 3CLpro, quenched FRET peptide cleavage; hit rate 0.14% among 290,000; Replicase polyprotein 1ab (Severe acute respiratory syndrome coronavirus), P0C6X7; in the data active means inhibition above about 12%
Anthrax LF prot: Bacillus anthracis LF protease inhibitors, primary screen, biochemical, multiplex microsphere, MLPCN library. multiplex microsphere protease cleavage assay. hit rate 0.12% among 360,000. Lethal factor (Bacillus anthracis), P15917. AID 588501, 2011. inhibition, % at 10 µM; further: plate controls were buffer without enzyme for full effect and enzyme alone for no effect
BoNT-A LC inh2: BoNT/A light chain protease inhibitors, primary screen, biochemical, flow cytometry, MLPCN library; Botulinum neurotoxin type A light chain protease (Clostridium botulinum A str. ATCC 3502); multiplex microsphere protease substrate cleavage; inhibition, % at 10 µM; hit rate 0.17% among 360,000; further: plate controls were buffer without enzyme for full effect and enzyme alone for no effect
CCHF vOTU inh: CCHFV vOTU protease inhibitors, primary screen, biochemical, Pep-AMC substrate, fluorescence | hit rate 0.55% among 370,000 | Crimean-Congo hemorrhagic fever virus L polyprotein viral ovarian tumor (vOTU) protease … | inhibition, % at 11.5 µM; in the data active means inhibition above about 30%; further: 0% = vehicle wells with enzyme and 100% = no enzyme wells
BoNT-F LC inh: BoNT/F light chain protease inhibitors, primary screen, biochemical, flow cytometry, MLPCN library | Multiplex microsphere protease cleavage assay | inhibition, % at 10 µM | Botulinum neurotoxin type F light chain protease (Clostridium botulinum) | hit rate 0.22% among 360,000 | AID 588497, 2011; in the data active means inhibition above about 35%, passing the limit was not always enough; inconclusive means no clear call, values can overlap the other calls; further: plate controls were buffer without enzyme for full effect and enzyme alone for no effect
Autofluor counter: compound fluorescence in toxin protease inhibitor counterscreen | AID 624483 | hit rate 3.1% among 360,000 | compound autofluorescence counterscreen, microsphere flow cytometry; stronger effect = higher value | fluorescence intensity (concentration not given with the values); in the data active means fluorescence intensity above about 16000; inconclusive means no clear call, values can overlap the other calls
An asterisk follows results filed as active; ? = inconclusive; · = no result shown. Unless noted, no stated cut-off is given here; in the data, active means inhibition above about 30%; inconclusive means no clear call, values can overlap the other calls; inactive means below that.

SMILES | SARS 3CLpro inh | Anthrax LF prot | BoNT-A LC inh2 | CCHF vOTU inh | BoNT-F LC inh | Autofluor counter
Cc1ocnc1C(=O)Nc1ccc(Cl)cc1 | -0.4 | -6.3 | -1.7 | -5.4 | -4.2 | 20071*
NS(=O)(=O)c1ccc(Nc2nc(-c3ccc(O)cc3)cs2)cc1 | -2.0 | -0.7 | -1.9 | 2.2 | -1.9 | 21481*
Cc1nc2nc(-c3ccc(Cl)cc3)[nH]n2c(=O)c1Cc1ccccc1 | 1.1 | 3.7 | -0.3 | 0.2 | 5.7 | 2407
O=C1CCc2cc(S(=O)(=O)N3CCN(c4cccc(Cl)c4)CC3)ccc2N1 | 1.3 | 2.6 | 10.9 | -3.2 | 10.4 | 17938*
Cc1cc2c(n1-c1ccc(Br)cc1)CC(C)(C)CC2=O | 1.7 | -2.4 | -0.1 | 4.8 | -0.3 | 16349*
O=C(C1CC(c2ccccc2O)=NO1)N1CCC2(CC1)OCCO2 (stereo unspecified) | 1.5 | 0.0 | 6.1 | -10.8 | 6.9 | 20077*
O=[N+]([O-])c1ccc(Cl)c(C[n+]2cccc3ccccc32)c1 | -1.1 | -12.2 | -7.2 | 1.6 | 48.8* | 7598
c1ccc2sc(NC3=NCN(C4CCCCCC4)CN3)nc2c1 | -4.1 | -1.1 | 0.0 | 2.1 | -0.2 | 19894*
O=C(Nc1ccc(Br)cc1)c1cccnc1N1CCOCC1 | 2.4 | -5.4 | -0.9 | 4.2 | -4.9 | 5509
O=C1NC(c2cccnc2)Nc2sc3c(c21)CCCC3 (stereo unspecified) | -0.7 | 4.2 | -1.3 | -10.2 | -6.3 | 10852
Cc1cccc(-c2cccc3c4c([nH]c23)[C@@H]2C[C@H](N(C)C(=O)c3ccccc3C)[C@H]([C@H](C)O)C(=O)N2CC4)c1 | · | · | · | -5.8 | · | ·
CC(=O)c1cccc(N(CC(=O)Nc2ccc(F)cc2F)S(C)(=O)=O)c1 | 0.9 | -3.9 | 1.3 | -4.0 | 1.1 | 22378*
O=S1(=O)CC2c3ccccc3CN2CN1C1CCCC1 (stereo unspecified) | · | · | · | 0.4 | · | ·
COC(=O)c1ccccc1NC(=O)N1CCN(c2ccccc2F)CC1 | 7.0 | -0.7 | 0.5 | 3.5 | -2.0 | 2460
CCC(=O)n1nc(-c2ccccc2)nc1SCC(=O)Nc1ccc(C)cc1 | 4.0 | -0.6 | -1.4 | 7.0 | -2.8 | 21542*
CCOc1cc(C(=S)N2CCCCC2)ccc1OCC(=O)NCc1ccccc1 | 2.9 | -0.7 | ? | -0.5 | 4.7 | 22179*
COc1ccccc1C1(CC(=O)N2CCCCC2)CCOC(C(C)C)C1 (stereo unspecified) | -2.9 | 2.8 | 0.2 | -0.2 | -1.6 | 16312*
CC(C)(C)c1ccc(-c2nnc(SCC(=O)c3ccc([N+](=O)[O-])cc3)n2-c2ccc(Cl)cc2)cc1 | · | · | · | 4.1 | · | ·
CCOC(=O)N1CCN(C(=O)C[C@H]2C[C@@]3(C(=O)OC)C(=C[C@H](COCc4ccccc4)O[C@@H]3C)N(Cc3ccccc3)C2=O)CC1 | · | · | · | -2.0 | · | ·
COc1ccc(N(C)S(=O)(=O)c2c(C)[nH]c(=O)[nH]c2=O)c(OC)c1 | 4.4 | -3.2 | 0.4 | 16.9 | -2.1 | 23317*
COc1ccc(NC(=O)C2(c3ccc(NC(=O)c4ccc(OC(C)=O)cc4)cc3)CCCC2)cc1 | 0.7 | 0.5 | 1.0 | -9.7 | 0.7 | 20395*
Cn1c(CNC(=O)C2CCCCC2)cc2cc(Cl)ccc21 | 3.9 | 4.9 | 0.6 | 9.6 | ? | 3777
COc1ccc(NC(=O)Nc2ccc3c(c2)C(=O)N([C@H](C)CO)C[C@H](C)[C@H](CN(C)C)OCCCC[C@@H](C)O3)cc1 | · | · | · | -10.0 | · | ·
Cc1ccccc1CN1CCCCC(NC(=O)Nc2ccccc2-c2ccccc2)C1=O (stereo unspecified) | · | · | · | 8.2 | · | ·
CCC(O)(c1ccc(NC(=O)OC(C)(C)C)cc1)c1cc(OC)cc(OC)c1 (stereo unspecified) | · | · | · | 4.1 | · | ·
SMILES | SARS 3CLpro inh | Anthrax LF prot | BoNT-A LC inh2 | CCHF vOTU inh | BoNT-F LC inh | Autofluor counter
COc1ccc(Cn2c(C)c(CC(=O)Nc3ccc(Oc4cccnc4)c(C)c3)c3ccccc32)cc1 | · | · | · | -0.4 | · | ·
CC1=C(C(=O)N2CCOCC2)C(c2ccccc2F)C2=C(CC(C)(C)CC2=O)N1 (stereo unspecified) | -0.2 | -2.6 | 1.6 | -76.3 | 2.1 | 19197*
O=C(OC12CCCN(C1)/C(=C/c1cccnc1)C2)c1ccc(F)cc1 (stereo unspecified) | · | · | · | -2.8 | · | ·
O=C(COc1ccccc1)Nc1ccc(S(=O)(=O)N2CCCCCC2)cc1 | -3.9 | 1.6 | 1.0 | 22.3 | -6.0 | 9374
Cn1cc(CCC(=O)N2CCC3(CC2)OCCO3)c2ccccc21 | -1.2 | 0.8 | 0.8 | -10.1 | -2.0 | 23713*
Cc1ccc(-n2c(C)cn(C(=O)c3ccccc3)c2=S)cc1 | -0.7 | -0.7 | 2.3 | 0.6 | 2.1 | 15652
